Compound activity as filed in PubChem.
Most compounds without a hit are left out; they make up all but 11% or so of the library.
BAZ2B block: qHTS Assay for Inhibitors of BAZ2B; Bromodomain adjacent to zinc finger domain protein 2B (Homo sapiens), Q9UIF8; AlphaScreen BAZ2B-H3K14Ac peptide displacement; Potency, µM (top dose mostly 114 µM), inactives show at the top dose activity change, negative = inhibition, hits mostly inhibitors; 360,000 compounds, 4.4% hits; AID 504333, 2011; further: on the % scale 0 is the no-effect control and ±100 the full control effect; nearly all actives have a fitted effect of over 60% in size
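Protein-peptide AlphaScreen: BAZ2B 50 nM, b-H3K14Ac 50 nM, 1x PBS pH 7.4 + 0.01% Tween-20. Preincubation 30 min RT; cpd 30 min RT (top 110 uM); beads 20 min RT, light-protected.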
HP1b chromo inh: HTS for Inhibitors of HP1-beta Chromodomain Interactions with Methylated Histone Tails | Chromobox protein homolog 1 (Homo sapiens), P83916 | 390,000 compounds, 0.56% hits | Potency, µM (doses to about 114 µM), without a hit: at the top dose activity change, negative = inhibition, actives largely listed as inhibitors | AID 540317, 2011 | AlphaScreen HP1-beta / biotin-H3K9me3 peptide binding; further: nearly all actives have a fitted effect of over 70% in size
Target sequence (P83916 whole entry, looked up): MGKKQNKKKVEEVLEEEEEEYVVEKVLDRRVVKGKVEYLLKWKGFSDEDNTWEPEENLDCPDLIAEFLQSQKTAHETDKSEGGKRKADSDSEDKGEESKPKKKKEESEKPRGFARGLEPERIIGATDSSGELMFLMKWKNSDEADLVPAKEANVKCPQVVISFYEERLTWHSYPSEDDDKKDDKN
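AlphaScreen: HP1-beta (50 nM) preformed 30 min with biotin-H3(1-18)K9me3 peptide (50 nM) in PBS pH 7.4, 0.01% Tween-20. Compound added for 30 min at RT, then streptavidin donor/nickel chelate acceptor beads (10 ug/mL) for 30 min.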
G9a inh: qHTS Assay for Inhibitors of Histone Lysine Methyltransferase G9a; Potency, µM (series often up to 102 µM), for inactives: at the top dose activity, negative = inhibition, actives largely listed as inhibitors; 350,000 compounds, 8.8% hits; G9a H3K9 monomethylation, AlphaScreen, 2 h; further: on the % scale 0 is the no-effect control and ±100 the full control effect; nearly all actives have a fitted effect of over 75% in size
Target sequence (Q96KQ7 913-1193 limits assumed): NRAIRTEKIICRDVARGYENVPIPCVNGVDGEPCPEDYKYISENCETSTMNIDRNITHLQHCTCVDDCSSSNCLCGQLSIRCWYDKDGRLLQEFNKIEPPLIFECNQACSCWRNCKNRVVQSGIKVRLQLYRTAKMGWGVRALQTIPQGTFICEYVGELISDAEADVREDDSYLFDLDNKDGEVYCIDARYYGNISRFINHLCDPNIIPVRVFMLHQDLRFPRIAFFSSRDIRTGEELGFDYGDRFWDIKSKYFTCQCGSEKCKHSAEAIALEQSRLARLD
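Chemiluminescent proximity detection of H3K9 monomethylation, read after 10 min bead incubation in the dark. Reaction: 20 nM G9a, 500 nM biotin-H3K9 peptide, 20 uM SAM cofactor, 2 h, room temperature, following 15 min enzyme-compound preincubation.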
JMJD2A Tudor inh: qHTS Assay for Inhibitors of JMJD2A-Tudor Domain; AlphaScreen JMJD2A-Tudor / H3K4me3 peptide binding; Potency, µM (highest dose often 114 µM), for the others: at the highest dose activity change, negative = inhibition, actives largely listed as inhibitors; 390,000 compounds, 4.4% hits; further: on the % scale 0 is the no-effect control and ±100 the full control effect; nearly all actives have a fitted effect of over 50% in size
L3MBTL1 block: qHTS Assay for the Inhibitors of L3MBTL1; Lethal(3)malignant brain tumor-like protein 1 (Homo sapiens), Q9Y468; AlphaScreen L3MBTL1–H3K9me1 peptide binding; Potency, µM (top dose mostly 57.1 µM), for inactives: at the highest dose activity, negative = inhibition, usual class: inhibitors; 230,000 compounds, 0.66% hits; further: on the % scale 0 is the no-effect control and ±100 the full control effect; nearly all actives have a fitted effect of over 60% in size
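L3MBTL1 50 nM + b-AHA-H3(1-15)K9me1 75 nM, 30 min RT; compound added, 30 min RT; streptavidin donor/Ni-chelate acceptor beads 10 ug/mL each final, 30 min RT dark; AlphaScreen read.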
Active calls of the source: *; ? = inconclusive; nt = no result given; ! = not active in a repeat; [ ] = dose if it differs, or a comment. The call rests on the fitted dose curve; in most records, active means well fitted inhibition curve with a large enough effect; inconclusive means small, poorly fitted or top-dose-only effect; inactive means no such curve, though single readings can be large or run the other way. Potency means the concentration at half of the fitted maximal effect.

SMILES | BAZ2B block | HP1b chromo inh | G9a inh | JMJD2A Tudor inh | L3MBTL1 block
COc1ccc(/C=C2\Sc3ccc(C(=O)N4CCCC4)cc3N(C)C2=O)cc1OC | -31% | 25% | 45µM* | -12% | nt
CCOC(=O)C1(CCOc2ccccc2)CCN(Cc2cc(OC)c(O)c(OC)c2)CC1 | -33% | -25% | 79µM* | ? | -2%
COc1ccc(C2CC(=O)Nc3c2c(C)nn3-c2nncc(-c3ccc(C)cc3)n2)c(OC)c1OC (centres undefined) | ? | 25% | 3%[59 µM] | -22% | nt
COCCCNC(=S)N1CCC(NC(=O)c2ccco2)CC1 | -13% | 6% | 10% | -10% | 4%
Nc1c2c(nc3cccc(Cl)c13)N(c1ccccc1)CC2 | 6% | 18% | 18% | -14% | nt
CCOc1ccc(-c2cc(C(=O)NCCc3ccccc3)c3c(-c4ccc(C)cc4)[nH]nc3n2)cc1 | 25% | 38% | 13%[59 µM] | -1% | nt
COc1ccccc1-c1nnc(C2CCN(C(=O)c3cccc(C)c3)CC2)o1 | -11% | 28% | -1%[59 µM] | -6% | nt
O=C1NC(=S)S/C1=C\C=C\c1ccc([N+](=O)[O-])o1 | 11µM* | ? | nt | 16µM* | nt
COc1ccccc1OC(C)C(=O)Nc1ccc(-c2nc3ccccc3s2)cc1 (centres undefined) | -21% | 50% | 0%[59 µM] | -7% | nt
COc1ccc(-c2nc3c(c(SCC(=O)Nc4cccc(O)c4)n2)Cc2c(CO)cnc(C)c2O3)cc1 | ? | 13%[57 µM] | 11µM*! | -35% | nt
COc1cccc(N=Nc2c(=O)[nH]n3c(=O)cc(C)[nH]c23)c1 | 50µM* | -7% | ? | ? | nt
N#CC1=C2SCN(Cc3ccco3)CN2C(=O)CC1c1ccc(Cl)cc1 (centres undefined) | nt | ? | 1µM* | ? | -6%
COc1cc(/C=N/NC(=O)c2nnn(-c3nonc3N)c2C(C)C)ccc1O | -17% | 16% | -7% | -4% | nt
OCC[C@@H]1C[C@H](O)[C@@H](O)[C@]2(CCc3ccccc3CO2)O1 | -5% | 61% | -71% | -6% | -6%
Cc1ccc(SCC(=O)N2CCN(S(=O)(=O)c3cccs3)CC2)cc1 | nt | 36% | nt | -9% | 1%
Cc1ccc(-c2cc(C(=O)N/N=C/c3c(C)nn(-c4ccccc4)c3C)[nH]n2)cc1 | 4% | nt | -19%[59 µM] | nt | -1%
CC(/C=N/n1c(-c2ccccc2)n[nH]c1=S)=C\c1ccco1 | 50µM* | -20% | 2.2µM* | 50µM* | -4%
CCOc1ccc(CCNC(=O)CCn2c(=O)c3cccn3c3ccc(F)cc32)cc1OCC | -1% | 31% | -2%[59 µM] | -17% | nt
O=C(NC(=S)NCCO)c1sc2ccccc2c1Cl | ? | 38% | 25µM* | -8% | 26%[11.4 µM]
COc1n[nH]c(C(=O)NCc2ccccc2)c1[N+](=O)[O-] | -21% | 60% | 56µM* | -12% | -1%
COc1cccc(C(c2nnnn2Cc2ccco2)N2CCN(Cc3ccccc3)CC2)c1OC (centres undefined) | 50µM* | 28% | -32%[12.7 µM] | -10% | -19%
CCOC(=O)N1CCN(Cc2nc3cc(NC(=O)c4ccc(F)cc4)ccc3n2C(C)C)CC1 | -26% | 37% | 2%[59 µM] | -22% | nt
Cc1ccc(/C(O)=C2/C(=O)C(=O)N(c3ccccn3)C2c2cccc([N+](=O)[O-])c2)cc1 (centres undefined) | -37% | 3% | 35µM* | -21% | nt
Cc1c([C@H]2[C@@H](CC#N)C2(C)C)c2ccccc2n1C | 22µM* | ? | 5%[12.7 µM] | ? | -24%
CCC(=O)N1CCc2cc(S(=O)(=O)CCC(=O)Nc3cccc(C)n3)ccc21 | 7% | 56% | 50µM* | -12% | nt
O=C(CNc1cccc(Cl)c1)NNC(=S)NCc1ccccc1 | -22% | 4% | ? | -33% | -16%
CCOC(=O)N1CCN(C(=O)c2cn(CC)c3cc(N4CCN(C)CC4)c(F)cc3c2=O)CC1 | -26% | nt | 14µM* | nt | 23%[11.4 µM]
